{"source": "PubChem BioAssay AID1508600", "about": "(Functional Genomics Laboratory (NCATS/FGL), 2020)", "note": "The whole screen tested about 53,000 sequences, of which about 3,700 (7%) were called active. This is one part of a sample in which actives are shown more often than they occur. Unmarked numbers belong to inactive results.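 Rule for the calls: active = gene knockdowns whose robust z-score for IL-1 alpha signal is at least 2 or at most -2, so actives lie on both sides; inactive = the rest.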", "data": [{"assay": "Components of the Cytosolic LPS Sensing Pathway: Gene Identification via Genome-wide siRNA Screen;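 note: robust z of the log signal after scaling to non-targeting control siRNA wells of the plate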", "conditions": "RAW264.7 macrophages, IL-1a HTRF, actives lie on both sides, screened at 100 nM (by protocol), cells primed 5 h with Pam3CSK4 first", "in_short": "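Mouse macrophage line RAW264.7 is transfected with siRNA (100 nM final), grown 48h, primed with TLR ligand Pam3CSK4 5 h and given intracellular LipidA 24 h. IL-1a in supernatant is read by HTRF and viability by luminescence.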", "values": [{"sequence": "GGAUGAAGUGUGUUUUGGCTT against Sim1", "z-score": 0.95}, {"sequence": "GGAUGCAGCUAACAAUUACTT against Tuba8", "z-score": 1.05}, {"sequence": "GGAAGAAUGUAGGAGGAAGTT against Sln", "z-score": 0.246}, {"sequence": "GGCAUCUCUUCCAAGUUGGTT against Mzt1", "z-score": 1.69}, {"sequence": "GGCUGUUAUCCAGAGAGAUTT against Nim1k", "z-score": 0.177}, {"sequence": "GGAACACAUUACCUCAAUUTT against Lipt2", "z-score": -0.705}, {"sequence": "GGCUGUUCAAAAAUUUCGGTT against Sox17", "z-score": -0.261}, {"sequence": "GGGAUCAAUGUCAUCCUUUTT against Nif3l1", "z-score": -0.442}, {"sequence": "GCAACAUCCAGGCUUGCCUTT against Tmem107", "z-score": -0.874}, {"sequence": "GGGUUUUAGAAUGAAAUACTT against Emc6", "z-score": "2.35 (active)"}, {"sequence": "GGGCUAUGCCUACUACACUTT against Fn3k", "z-score": 0.976}, {"sequence": "GCUGGUUUCAUCCGCCAUATT against Dvl3", "z-score": 1.18}, {"sequence": "GGUGCUCAAUAAAUGUAAATT against Cd151", "z-score": -1.26}, {"sequence": "GGCACAUUCAACAACAUUUTT against Zfp592", "z-score": 1.61}, {"sequence": "GCGAGUUCGGAAGAAGUAUTT against Ddx41", "z-score": -0.198}, {"sequence": "GGAAAUAUUGAUGCUGCUGTT against Ttc39a", "z-score": 1.09}, {"sequence": "GGUCAUAGCUGGAUUCCUUTT against Olfr1453", "z-score": -1.47}, {"sequence": "GGUGAAAAGCAGCUAACAATT against Fam135a", "z-score": -1.6}, {"sequence": "GGAAAUAAAUGGCAGCAUGTT against H2-T3", "z-score": 1.47}, {"sequence": "CGUAUUCCAUGGUUUCCUATT against Whrn", "z-score": 0.111}, {"sequence": "GCACAGUGUAACUUAGGGCTT against Cenpb", "z-score": -0.525}, {"sequence": "GGUUAUUUUGGCUAUAAGATT against Traf3", "z-score": "-4 (active)"}, {"sequence": "CGAGGAUGACUUGAUGACCTT against Ajm1", "z-score": "-2.18 (active)"}, {"sequence": "GCUUAUGUUAAACCAGAGATT against Syt8", "z-score": 0.0449}, {"sequence": "GCUUAGCUGUUAUGUUUUUTT against Atp6ap1", "z-score": 1.81}, {"sequence": "CGGAAAAAUGGAAGUAUAGTT against Mrtfb", "z-score": -0.687}, {"sequence": "GCAACUGCCUAGGCUUGAUTT against Slc30a7", "z-score": "4.79 (active)"}, {"sequence": "CGUUGAACUAGCAGUGGACTT against Arel1", "z-score": 0.304}, {"sequence": "GGAGCUCUUCCAGUUGUUUTT against Khk", "z-score": -1.51}, {"sequence": "GGCUUUCCAGAAGACAGAATT against Cyp2s1", "z-score": 0.469}, {"sequence": "GUGCAUUGUCUUUUGUAGATT against Olfr1095", "z-score": -0.753}, {"sequence": "GUGGCGAUAUCCAGAGAUGTT against Vmn1r18", "z-score": 0.261}, {"sequence": "GGACAUUAGGAAAUUAGAUTT against Ppp3cc", "z-score": -0.404}, {"sequence": "GGAAACUCCCUGAACCGGATT against Zcrb1", "z-score": "2.26 (active)"}, {"sequence": "CCAGAAAAAAGAUUGUACATT against Hesx1", "z-score": -0.43}, {"sequence": "CCCUACACGCAGGAGUUUUTT against Gtf3c1", "z-score": -0.23}, {"sequence": "GGCAUUUGAGUGGACUGUUTT against Hirip3", "z-score": 0.421}, {"sequence": "GGAUACUCCUCUGAGUAGUTT against Mtmr11", "z-score": -0.469}, {"sequence": "GAUGGAUCGAACUCUGCACTT against Stard10", "z-score": -0.957}, {"sequence": "CCUAUCUCCCUGUUCGAUATT against Rab36", "z-score": -1.01}, {"sequence": "GCAUUAGUCAUUGUUAACGTT against Hsd17b4", "z-score": 0.653}, {"sequence": "GGAGCUGAUAAGAAAACUATT against Gbp2", "z-score": 0.486}, {"sequence": "GGAGAAUGACUAGGUAAUCTT against A130010J15Rik", "z-score": 1.27}, {"sequence": "CGGUUUUGUCAAAGCCCUGTT against Junb", "z-score": 0.322}, {"sequence": "GGCUCAGACCUGGAUACAUTT against Oas1e", "z-score": "-2.31 (active)"}, {"sequence": "CCACUUUCAACCUGACCGUTT against Pcdhac2", "z-score": 0.345}, {"sequence": "GGACUACUUCCCAAGAAUUTT against Gle1", "z-score": 0.365}, {"sequence": "GCCAUGUGUAUGGUAGUCUTT against Olfr1247", "z-score": -1.22}, {"sequence": "GGUGGUUGGAGUACUCAAGTT against Capza1", "z-score": "-2.53 (active)"}, {"sequence": "GGAACAUUUCUGGAUUGUUTT against Muc1", "z-score": -0.503}, {"sequence": "GGGAAUCUGAUGAAGAUGGTT against Grin3b", "z-score": -1.56}, {"sequence": "GCCAAAGUCUUGCUAUGUGTT against Uba7", "z-score": -0.481}, {"sequence": "CCUUCUAGACACCAUACCCTT against Pidd1", "z-score": 0.259}, {"sequence": "GGCAAUGAGUUCUGGAGUGTT against Capn8", "z-score": -0.928}, {"sequence": "GGUAAUCUCCAAAAAACCATT against Lilra6", "z-score": -0.863}, {"sequence": "CGAAGAGAUCUCACUAUAATT against Trnt1", "z-score": 1.21}, {"sequence": "GCCUUCCACUACCUUACGUTT against Kcnk3", "z-score": 0.067}, {"sequence": "GGUUUGUCAGGUUCUAAAATT against Atf1", "z-score": "2.34 (active)"}, {"sequence": "GGACAAAACUAAACAGCAATT against Smarcal1", "z-score": -0.662}, {"sequence": "GGUGUGGCUGUUCUGAUGATT against Olfr771", "z-score": 0.322}, {"sequence": "GCUUCGAGUUACAAUGUCATT against Fbxw15", "z-score": -0.912}, {"sequence": "CGCAGCAGUUGUGGUCAAUTT against Nnat", "z-score": -1.23}, {"sequence": "GGGAAAUGAGUUUCUACCGTT against Ebna1bp2", "z-score": -0.891}, {"sequence": "GGCUGUGACUCUGGAUUUGTT against Bdh1", "z-score": -0.985}, {"sequence": "GGAUCAAUGAAAAUGAGAATT against Fzr1", "z-score": -0.0554}, {"sequence": "GUCACAGUACCCAAAAUGUTT against Olfr979", "z-score": "-2.42 (active)"}, {"sequence": "GGUUUCAAACUCUUGUAAUTT against Pgrmc1", "z-score": -0.139}, {"sequence": "GGACUUCACCAUCCACGAATT against Pgap2", "z-score": 0.622}, {"sequence": "GGAGAAAGCUUACUGCCUUTT against Lrrc6", "z-score": -0.959}, {"sequence": "CGGACACAUGAUUGUCUUCTT against Npas1", "z-score": 1.25}, {"sequence": "GGGAAGAAAUCAACGAUAATT against Gpa33", "z-score": -0.0673}, {"sequence": "GGAUCUGAAGACAUGGAGATT against H2-M1", "z-score": 0.659}, {"sequence": "GGUUCAAGUGCAUUGCUUCTT against Rab34", "z-score": 0.979}, {"sequence": "CGGAGUUGAGCCAGAAAAATT against Fbxo31", "z-score": -0.777}, {"sequence": "CCUUUUUUAUAUCCACUCATT against Bahcc1", "z-score": 1.22}, {"sequence": "CCUGAGAUUGGGAAAUUCUTT against Engase", "z-score": "2.02 (active)"}, {"sequence": "GGGAUGCUGUCUUCUGUCATT against Prex1", "z-score": "-3.39 (active)"}, {"sequence": "CCAACUCUAAUAAUAACAGTT against Slc22a26", "z-score": "3.31 (active)"}, {"sequence": "GGAAGGUUUGUUUUGUUUGTT against Slc24a3", "z-score": 0.0291}, {"sequence": "GGAAUCUAGCUGAGAAAAUTT against Lepr", "z-score": -0.62}, {"sequence": "GGAGUAUCGUUUAUUCAUUTT against Slc2a2", "z-score": 0.161}, {"sequence": "GGACUUGAUGACAGUGAAUTT against Strada", "z-score": "-2.27 (active)"}, {"sequence": "GCAGUCGAUGUCAAGGUUATT against Plekhf2", "z-score": 0.473}, {"sequence": "GCCUUCAUUAUUUUAAUGCTT against Ilf3", "z-score": 0.0185}, {"sequence": "GCCAUUCUAACUCUGCCUCTT against Olfr639", "z-score": 0.232}, {"sequence": "GGAAACAGCAUCAUCAUGUTT against Snrpg", "z-score": "-2.28 (active)"}, {"sequence": "GGGUGAAGAUUCUCUACAATT against Dctn3", "z-score": -0.621}, {"sequence": "GGUCGUCUUUUAAGAGUUUTT against Ccdc71l", "z-score": "3.03 (active)"}, {"sequence": "GCCACUACAUAAAAUAGUCTT against Ube2z", "z-score": 0.0966}, {"sequence": "GGUUGGAAUUGUGCAAUAATT against Fbxo48", "z-score": 0.164}, {"sequence": "GGUGAUGUCCUAUUUCAAATT against Erp27", "z-score": 0.302}, {"sequence": "GGCCUCCUAAGAGGACUCATT against Dach1", "z-score": -1.11}, {"sequence": "GUGUAGCUCUUCACAGUUATT against Fgf2os", "z-score": 0.673}, {"sequence": "GGUGAAGAAAGCGGAAAAGTT against Cstf3", "z-score": -0.19}, {"sequence": "GGACUGGUCAGAGAUGGAUTT against Pced1a", "z-score": "5.33 (active)"}, {"sequence": "GGACACUAUACAAAUUUCGTT against Fank1", "z-score": -0.109}, {"sequence": "CGGAGCAUUGGGACAAUUUTT against Olfr690", "z-score": 1.1}, {"sequence": "GGUGAAUAAAGACCGAGGUTT against Anks6", "z-score": -1.58}, {"sequence": "CCUGAGACCGAAUUUUACCTT against Cer1", "z-score": -0.209}, {"sequence": "GCAGCUUCAAGAGAGCCAUTT against Rhbdl1", "z-score": -0.604}, {"sequence": "GGUUUGGCAAACAUUUCAUTT against Akr1c20", "z-score": "2.02 (active)"}, {"sequence": "GGCGAUCCUUACUCCAAUGTT against Zfp90", "z-score": 0.143}, {"sequence": "GCAUGUUUGGAUUGCUAUUTT against Olfr653", "z-score": 0.999}, {"sequence": "GGCAGAUAAAGAUGGAGCATT against Ndp", "z-score": "3.69 (active)"}, {"sequence": "GGAUUUCAGCGAAGUGUACTT against Mapk11", "z-score": -0.395}, {"sequence": "GGAGAUACUAUGUUGCAUUTT against Fgf9", "z-score": 0.537}, {"sequence": "CCAAGCGAAAUCGAGGUGUTT against Omt2b", "z-score": 0.931}]}]}
